Data on 20 molecules can be found in PubChem BioAssay (Tox21).

Assay [1] is described as follows: qHTS assay to identify small molecule agonists of the hypoxia (HIF-1) signaling pathway - cell viability counter screen (AID 1224844; calls by dose curve; also: nearly all actives have a fitted effect of over 50% in size; also: potency is read from the fitted curve at half-maximal effect). The gist of the method: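 CellTiter-Glo luminescence read-out, 30 min RT, taken in the same wells as the beta-lactamase HRE reporter assay; HRE-bla ME-180 cells, 0.5% dialyzed FBS, 17 hr compound treatment at 37C, 5% CO2.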
(In qHTS, concentration-response curves come from the screen itself.)

Assay [2] can be described thus: qHTS assay to identify small molecule agonists of H2AX (AID 1224845; active = well fitted activation curve with a large enough effect in the signal ratio in the repeat runs, not every such curve was filed as active; the % refers to the signal ratio). The gist of the method: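 Phospho-H2AX Ser139 measured by HTRF (ex 320 nm; em 665 and 620 nm) after 24 hr antibody incubation. Compounds, 15 concentrations, 0.76% DMSO, were applied to CHO-K1 cells for 3hr at 37C before lysis.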
A short description of assay [3]: qHTS assay to identify small molecule agonists of the hypoxia (HIF-1) signaling pathway (AID 1224846; active = well fitted activation curve with a large enough effect in the signal ratio in the repeat runs, not every such curve was filed as active; the % refers to the signal ratio). In short, it runs like this:
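Beta-lactamase FRET read-out (CCF4-AM substrate) from ME-180 cells carrying an HRE-driven bla reporter, after 17 hrs compound exposure at 37C/5% CO2. Cells were seeded at 2,000 per well in 0.5% dialyzed FBS medium and preincubated 5 hrs.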

Assay [4] can be described thus: qHTS assay to identify small molecule agonists of H2AX - cell viability counter screen (AID 1224847; calls by dose curve; also: nearly all actives have a fitted effect of over 30% in size; also: potency is read from the fitted curve at half-maximal effect). The gist of the method:
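Viability of CHO-K1 (wild type) cells after 3 hr compound exposure was measured by CellTiter-Glo luminescence.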

A short description of assay [5]: qHTS RealTime-Glo MT Cell Viability Assay in HepG2 cells - 24 hour (AID 1224867). Also: nearly all actives have a fitted effect of over 50% in size. Also: potency is read from the fitted curve at half-maximal effect. The gist of the method:
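Tox21 10K library screened in qHTS format on HepG2 cells carrying RealTime-Glo reagents. Compounds were added after a 5 h preincubation, and the luminescent signal from continuous culture was measured repeatedly during 40 h treatment.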

Assay [6] in a line: qHTS RealTime-Glo MT Cell Viability Assay in HEK293 cells - 32 hour (AID 1224868). Also: nearly all actives have a fitted effect of over 50% in size. Also: potency is read from the fitted curve at half-maximal effect. The gist of the method:
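Luminescence generated by NanoLuc from substrate produced by living HEK293 cells served as the viability signal. Each value reflects the reading at its stated time point during continuous 40 h compound exposure at 37 C.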

Assay [7] can be described thus: A CellTox Green Cytotoxicity Assay to monitor cytotoxicity in HEK293 cells - 0 hour (AID 1224869). Also: nearly all actives have a fitted effect of over 50% in size. In short, it runs like this: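 Read-out: fluorescence of a cell-impermeant cyanine dye staining DNA of dead cells, proportional to cytotoxicity. HEK293, 600 cells/well with reagent, compound (23 nL DMSO) added after 5 h; reads at 0, 8, 16, 24, 32, 40 h.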
The nature of assay [8]: qHTS RealTime-Glo MT Cell Viability Assay in HepG2 cells - 40 hour (AID 1224870). Also: nearly all actives have a fitted effect of over 50% in size. Also: potency is read from the fitted curve at half-maximal effect. The gist of the method: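 Real-time viability: cells seeded at 600 per well together with NanoLuc and cell-permeant prosubstrate, compounds added after 5 h incubation. Luminescence tracked at 0, 8, 16, 24, 32 and 40 h of exposure.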
A short description of assay [9]: qHTS assay to identify small molecule agonists of the estrogen related receptor (ERR) signaling pathway from Tox21 library (AID 1224849; calls by dose curve; also: nearly all actives have a fitted effect of over 15% in size). The conditions noted are these: ERR reporter cell line, ONE-Glo luciferase, 18 h; at 92.4 µM (top of the series). In short, it runs like this:
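Luminescence readout (ONE-Glo, 30 min RT) after 18 h compound exposure at 37 C of NTP-supplied ERR reporter cells; cells were plated 6 h before compound addition by pin tool.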

Molecules are shown by their SMILES. Where “and” joins values, the source holds several entries; their conditions need not be identical. Equal entries are not always repeated. Results filed as inconclusive are left out. More than one record can exist for a structure, and the calls need not agree. Calls of active or inactive are those of the source. Unless noted, calls follow the shape of the dose curve; as a rule, active = well fitted curve in the direction sought with a large enough effect in the repeat runs; inconclusive = weak or mixed curves; inactive = no such curve, though single readings can be large; an effect the other way counts as inactive or inconclusive.
% is scaled to controls: 0 for no effect and ±100 for the full control effect.

For the molecule `CC(C)COC(=O)c1ccccc1C(=O)OCC(C)C`, the Potency entry in assay [1], in assay [2], in [4], in [5], in assay [6] and in assay [7] was “inactive” in each case. In assay [8], the Potency entry is “inactive”. In addition, the result in [3] was inactive.
With `CNC(=O)CSP(=S)(OC)OC`, the Potency entry in assay [1], in assay [4], in assay [6], in [7] and in assay [8] was “inactive” throughout. The molecule was classed as inactive in assay [3].
For `c1ccc(C2CO2)cc1` (stereo not drawn), the Potency result in assay [1], in assay [4], in [6], in assay [7] and in assay [8] was “inactive” in each case. The result in assay [3] was inactive.
In the case of `C[N+](C)(C)CC(=O)O`, the Potency entry in [1], in [4], in [5], in assay [6], in assay [7] and in assay [8] was “inactive” throughout.
`C=C(C)C#N`: the Potency entry in [1], in assay [4], in [7] and in [8] was “inactive” in each case. Besides, the molecule was classed as inactive in [3]. Further, the Potency result in assay [6] is “inactive and 5.49 µM (active)”.
Turning to `Clc1cccc(Cl)c1`, the Potency entry in assay [1], in assay [4], in [6], in assay [7] and in assay [8] was “inactive” throughout. Further, the result in assay [3] was inactive. The activity change, positive = activation in assay [9] was -0.0986% (inactive) and 9.44% (inactive).
Regarding `[Cl-].[Cl-].[Cl-].[Fe+3]`, the Potency result in assay [1], in assay [4], in assay [5], in assay [6], in assay [7] and in [8] was “inactive” each time. Also, the call in assay [3] was inactive.
Regarding `CCCCCCCCCc1ccc(O)cc1`, the Potency in assay [1] was 39.3 µM (active) and 54.9 µM (active); in assay [4], 90.7 µM (active) and 101 µM (active); in assay [6], 9.87 µM (active) and 5.49 µM (active). Moreover, the Potency entry in [5], in assay [7] and in assay [8] was “inactive” throughout.
Consider `CC(O)CN(CC(C)O)CC(C)O` (stereo not drawn), for which the Potency entry in assay [1], in assay [4], in assay [5], in [6], in assay [7] and in assay [8] was “inactive” throughout. The call in [3] was inactive.
Turning to `N#Cc1c(Cl)c(Cl)c(Cl)c(C#N)c1Cl`, the Potency is 3.03 µM (active) and 3.09 µM (active) in [1]; 55.6 µM (active) in assay [4]; 21.5 µM (active) and 4.9 µM (active) in [5]; 1.7 µM (active) and 1.23 µM (active) in [6]; 19.1 µM (active) and 3.47 µM (active) in assay [8]. Besides, in [7], the Potency entry is “inactive”.
As for `CC(C)Nc1ccc(Nc2ccccc2)cc1`, the Potency in assay [4] is 50.3 µM (active) and 89.8 µM (active); in assay [6], 17.3 µM (active) and 19.5 µM (active). Besides, the activity change, positive = activation in assay [9] is -81.7% (inactive) and -69.9% (inactive). The Potency entry in assay [7] was “inactive”.
Take `NN=C(N)N`: the Potency result in assay [1], in [4], in assay [5], in assay [6], in assay [7] and in [8] was “inactive” throughout.
On to `CCC(=O)Nc1ccc(Cl)c(Cl)c1`, for which the Potency result in assay [1], in assay [4], in assay [5], in [7] and in [8] was “inactive” each time. Further, the call in [3] was inactive. Also, the Potency in [6] is 44.5 µM (active).
As for `CCCCCCCCCC(CC)c1ccc(S(=O)(=O)O)cc1` (stereo not drawn), the call in [3] was inactive. Besides, the Potency result in assay [5], in assay [7] and in [8] was “inactive” throughout. In assay [6], the Potency is 39.3 µM (active) and inactive.
For the molecule `O=[N+]([O-])c1ccc(Cl)c([N+](=O)[O-])c1`, the Potency in assay [1] is 19.8 µM (active) and 13.8 µM (active); in [4] it was 102 µM (active); in assay [5], 35.2 µM (active) and 17.4 µM (active); in assay [6] it was 9.92 µM (active) and 12.3 µM (active); in [8], 35.2 µM (active) and 17.4 µM (active). For the same molecule, in assay [9], the activity change, positive = activation was -81.7% (inactive) and -78.5% (inactive). The Potency entry in assay [7] is “inactive”.
Consider `CC(C)(O)C#N`, for which the Potency entry in assay [1], in [4], in [5], in assay [6], in assay [7] and in [8] was “inactive” each time. The result in [3] was inactive.
As to `ClC(Cl)(Cl)Br`, the Potency result in assay [1], in assay [4], in assay [6], in [7] and in assay [8] was “inactive” throughout. The outcome in assay [3] was inactive.
With `OC(c1ccc(Cl)cc1)(c1cncnc1)c1ccccc1Cl` (stereo not drawn), the Potency result in assay [1] and in [7] was “inactive” throughout. For the same molecule, the molecule was classed as inactive in assay [3]. Moreover, the Potency in [4] is 115 µM (active); in assay [6], 6.27 µM (active) and 24.5 µM (active); in [8], 17.7 µM (active) and inactive. Further, the activity change, positive = activation in [9] is -83.4% (inactive) and -41.2% (inactive).
Take `COc1ccc(O)c(C(C)(C)C)c1`: the Potency entry in assay [1], in assay [4], in [5], in assay [6], in [7] and in assay [8] was “inactive” throughout. For the same molecule, the molecule was classed as inactive in assay [3].
As to `CCOC(=O)c1ccccc1N`, the Potency entry in assay [1], in assay [4], in assay [5], in assay [6], in [7] and in assay [8] was “inactive” throughout. In assay [3], the molecule was called inactive.
